Mm-Cpn inhibitor – Inhibitors of TCP-1 ring complex (TRiC) of Methanococcus maripaludis (MmCpn): qHTS | Chaperonin Mm-Cpn (Methanococcus maripaludis) | purified Mm-Cpn ATPase, ADP Transcreener TR-FRET | Potency, µM (highest dose often 76.9 µM), inactives show top-dose activity, negative = inhibition, actives largely listed as inhibitors | hit rate 0.031% among 330,000; active = well fitted inhibition curve with a large enough effect; inconclusive = small, poorly fitted or top-dose-only effect; also: potency is read from the fitted curve at half-maximal effect; % is scaled to controls: 0 for no effect and ±100 for the full control effect; nearly all actives have a fitted effect of over 80% in size
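Eu-cryptate anti-ADP/ADP-d2 competition gives a ratio inversely related to ADP. Enzyme at 25 nM was pre-exposed to compound for 10 min, then given 10 uM ATP for 30 min, 37°C throughout.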
gsp antag – qHTS for Antagonists of gsp, the Etiologic Mutation Responsible for Fibrous Dysplasia/McCune-Albright Syndrome: qHTS; gsp-mutant cells, cAMP HTRF, 30 min; Potency, µM (series often up to 76.9 µM), inactives show top-dose activity change, negative = inhibition, usual class: inhibitors; hit rate 0.4% among 340,000; calls by dose curve; cell line not stated here;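 also: intracellular cAMP measured with PDE inhibitor Ro 20-1724 present during compound exposure; potency is read from the fitted curve at half-maximal effect; % is scaled to controls: 0 for no effect and ±100 for the full control effect; nearly all actives have a fitted effect of over 65% in size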
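HTRF cAMP read-out (cAMP-d2 plus anti-cAMP antibody-K in lysis buffer, 30 min RT). Before lysis, cells are exposed to compounds with […] for 30 min at 37C in DPBS containing Ca/Mg, BSA and Tween 20.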
TSHR antag – Antagonists of the Thyroid Stimulating Hormone Receptor: HTS campaign; TSHR-expressing cells, TSH-stimulated cAMP HTRF, 2 h; stronger effect = lower value; activity change, negative = inhibition, % at 11.5 µM; hit rate 0.2% among 330,000; AID 504810, 2011;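 active = activity change below a set negative limit, meaning inhibition stronger than a set level, cut at about -70% in these data; inconclusive = activity change between two set negative limits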; also: % is scaled to controls: 0 for no effect and ±100 for the full control effect
Target sequence (P16473 whole entry, looked up): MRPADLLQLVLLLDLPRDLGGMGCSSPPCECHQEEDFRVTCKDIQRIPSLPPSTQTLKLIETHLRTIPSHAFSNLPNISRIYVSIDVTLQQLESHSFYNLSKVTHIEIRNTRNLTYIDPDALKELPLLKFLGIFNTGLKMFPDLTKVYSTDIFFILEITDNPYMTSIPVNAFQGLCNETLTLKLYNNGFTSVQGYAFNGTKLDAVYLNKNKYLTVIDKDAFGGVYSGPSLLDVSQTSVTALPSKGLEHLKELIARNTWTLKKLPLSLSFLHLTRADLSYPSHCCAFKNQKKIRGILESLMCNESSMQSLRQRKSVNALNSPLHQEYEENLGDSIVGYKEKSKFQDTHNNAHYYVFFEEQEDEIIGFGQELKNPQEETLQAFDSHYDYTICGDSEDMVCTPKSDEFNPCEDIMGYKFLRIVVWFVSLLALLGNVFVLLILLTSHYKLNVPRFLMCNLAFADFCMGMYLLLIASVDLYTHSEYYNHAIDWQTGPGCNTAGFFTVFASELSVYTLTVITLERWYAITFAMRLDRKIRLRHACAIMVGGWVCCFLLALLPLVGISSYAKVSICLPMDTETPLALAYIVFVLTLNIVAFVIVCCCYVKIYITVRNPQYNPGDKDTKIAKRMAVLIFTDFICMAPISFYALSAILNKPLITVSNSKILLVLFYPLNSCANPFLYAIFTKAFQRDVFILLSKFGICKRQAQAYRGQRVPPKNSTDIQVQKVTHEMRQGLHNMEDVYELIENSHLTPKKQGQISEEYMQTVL
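Inhibition of cAMP made by TSHR-expressing cells under TSH stimulation (4nM final, EC80; 2 h, 37 deg C) is quantified with a one-step lysis HTRF kit, anti-cAMP cryptate versus cAMP-d2.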
gsp ag – qHTS for Agonist of gsp, the Etiologic Mutation Responsible for Fibrous Dysplasia/McCune-Albright Syndrome: qHTS; hit rate 0.13% among 340,000; gsp mutant cells, cAMP HTRF, 30 min; AID 624287, 2012; Potency, µM (doses to about 76.9 µM), for inactives: top-dose activation (cAMP increase), most hits filed as activators; active = well fitted activation curve with a large enough effect; inconclusive = small, poorly fitted or top-dose-only effect, or another doubt; inactive = no such curve, though single readings can be large or run the other way; cell line not stated here;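 also: phosphodiesterase inhibitor Ro 20-1724 added with compounds to block cAMP breakdown; potency is read from the fitted curve at half-maximal effect; nearly all actives have a fitted effect of over 60% in size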
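Cells in DMEM/10% FBS with G418 were pretreated with compounds in DMSO plus […] (300 uM stock) for 30 min at 37C. cAMP was measured by HTRF (cAMP-d2 plus anti-cAMP antibody-K) after 30 min at room temperature.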
uPA surface inh – qHTS for Inhibitors of Cell Surface uPA Generation. cell surface uPA generation assay, qHTS. Potency, µM (highest dose often 38.3 µM), without a hit: at the highest dose activity change, negative = inhibition, actives largely listed as inhibitors. AID 540303, 2011. hit rate 0.31% among 330,000; active = well fitted inhibition curve with a large enough effect; inconclusive = small, poorly fitted or top-dose-only effect; inactive = no such curve, though single readings can be large or run the other way; tested in mouse RAW 264.7 cells; also: potency is read from the fitted curve at half-maximal effect; % is scaled to controls: 0 for no effect and ±100 for the full control effect; nearly all actives have a fitted effect of over 55% in size
CCT modulator – High-Throughput Screening for Modulators of Cytosolic Chaperonin Activity | purified chaperonin ATPase assay, HTRF ADP detection, 30 min | activity change, % (concentration not given with the values), hits read low | hit rate 0.3% among 360,000; in the data active = activity change below about -30%; also: % is scaled to controls: 0 for no effect and ±100 for the full control effect
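Enzyme 40 or 20 nM (batch-dependent) in Tris pH 7.4/KCl/MgCl2/DTT; cpd 76 uM single point; ATP 10 uM; 30 min 37 °C; Transcreener ADP HTRF detection, 30 min RT; ratio 665/615.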
An asterisk follows results filed as active; ? = inconclusive; · = no result shown; [ ] = remark or other dose. In the library only some 1.2% were active in any assay of this set; here they are far more common.

SMILES	Mm-Cpn inhibitor	gsp antag	TSHR antag	gsp ag	uPA surface inh	CCT modulator
C=CC(=O)Oc1ccc(N2Cc3ccccc3C2=O)cc1	·	-5.6%	·	15.2%	5.01µM*	1.2
CSc1nc(Sc2ccccc2Cl)c2ccccc2n1	-25.1%	23.6%	-8.0	6.3%	-10.4%	-76.7*
CN(Cc1cccc(Cl)c1)C(=O)C1CCC(=O)N(C2CC2)C1 (centres undefined)	-0.6%	3.5%	-6.7	-31.0%	?	-76.2*
COc1ccc(C)cc1S(=O)(=O)N(CC(=O)O)c1ccc(F)cc1	·	-5.2%	·	-16.2%	0.8%	-33.3*
Cn1c(=O)c2c(nc(N3CCCC3)n2C)n(C)c1=O	0.7%	-5.3%	-2.4	20µM*	-1.6%	0.0
OCCNCCNCc1ccc(-c2ccccc2)cc1	-0.5%	·	4.3	·	·	·
NCCCCCc1cn([C@@H](CO)C(=O)NCCCCCCCCCCC(=O)N2CCNCC2)nn1	2.5%	11.2%	14.5	·	3.2%	-1.0
CCC(=O)Nc1c(-c2ccccc2Cl)c(=O)c2ccccc2n1CC	1.1%	8.1%	-4.7	15.8µM*	9.1%	0.8
O=C(COc1ccc(Cl)cc1Cl)NCCCN1CCOCC1	-0.7%	10.1%	1.5	-16.4%	-1.6%	-6.5
Cn1c(CN2CCCC2)nc2cc(NC(=O)c3ccc(Cl)cc3)ccc21	1.4%	-3.7%	5.5	12.9%[15.4 µM]	1.3%	-2.3
COc1ccc(-c2ccc(-c3nnn(CC(=O)N4CCOCC4)n3)cc2)cc1	1.2%	4.7%	-6.1	8.3%	-7.1%	-0.4
CNC(=O)c1c[nH]n2c(=O)c(Cc3ccccc3F)c(C)nc12	0.5%	11.2µM*	-4.1	14.6%	8.3%	-2.4
O=C(COc1ccccc1Cl)NNC(=O)Cn1[nH]c(=O)c2ccccc2c1=O	-1.0%	11.7%	-17.3	15.9%	-26.0%	0.6
COc1cccc(C2/C(=C(\O)c3ccc4c(c3)OCCO4)C(=O)C(=O)N2CCCn2ccnc2)c1 (centres undefined)	-4.5%	25.5%	12.2	12.6µM*	1.0%	-0.7
CC(C)(C)c1cccc(Cn2nnc3ccccc32)c1O	1.2%	-2.4%	-76.5*	·	-3.8%	1.1
CCOC(=O)[C@]12Cc3c(cc(OC)c(OC)c3OC)[C@H]1N(CCC(=O)OC)C(=O)c1cc(OC)ccc12	·	·	·	·	·	0.8
Brc1ccsc1-c1csc(-c2ccncc2)n1	-10.0%	-2.8%	-1.7	17.8µM*	7.7%	1.5
COc1ccccc1NC(=O)c1cc[n+]([O-])cc1	0.1%	-6.6%	3.5	3.8%	6.0%	-0.5
CC(C)(C)c1ccc(C(=O)CCC(=O)OCC(=O)NCCc2ccc(S(N)(=O)=O)cc2)cc1	3.0%	31.6µM*	-6.3	0.8%	2.6%	-2.5
Cc1ccc(-c2nnc(N3CCN(C(=O)COc4cccc(C)c4)CC3)c3ccccc23)cc1	-4.9%	?	-3.6	0.1%[15.4 µM]	3.3%	-0.4
C=C(C)CNC(=S)N/N=C(\C)c1cccc(NC(C)=O)c1	-3.7%	-16.4%	-4.7	13.7%[15.4 µM]	0.3%	-4.6
COc1ccc(C2/C(=C(\O)c3ccc4c(c3)OCCO4)C(=O)C(=O)N2Cc2cccnc2)cc1 (centres undefined)	?	2.9%	-36.9	?	-3.8%	-57.9*
C=C(C)CSCc1nc2ccccc2[nH]1	1.0%	-1.4%	-5.3	-14.6%	4.3%	1.1
CC1(C)Cc2ccccc2-c2nnc(SCC(=O)N3CCN(c4ccccc4)CC3)n21	-2.4%	35.5µM*	-23.8	18.5%	·	-2.6
O=C(CCC(=O)Nc1ccc(Cl)cc1)N/N=C/c1ccc2c(c1)OCO2	?	3.2%	-71.9*	13.7%	3.7%	0.3
SMILES	Mm-Cpn inhibitor	gsp antag	TSHR antag	gsp ag	uPA surface inh	CCT modulator
CCn1c(SCC(=O)N2CCCC2)nc2c1c(=O)n(C)c(=O)n2C	0.2%	15.3%	-5.0	8.91µM*	·	-0.5
Cc1cc2ccccc2n1CCNC(=O)c1ccc(S(=O)(=O)N2CCOCC2)cc1	31.6µM*	-13.1%	0.2	-50.2%	5.3%	-5.0
CCOc1ccccc1/C=N/n1c(COc2ccccc2)n[nH]c1=S	1.6%	?	-14.2	?	-3.4%	-11.0
COc1ccc(S(=O)(=O)N2c3ccc(F)cc3CCC2C)cc1 (centres undefined)	·	12.7%	·	-10.9%	?	-1.4
Cc1cccc(Cn2c(C)nc3ccc([N+](=O)[O-])cc3c2=O)c1	0.3%	-4.3%	-18.6	-18.3%	1.8%	-1.2
NC(=O)C1CCN(C(=O)/C=C/c2ccco2)CC1	-0.5%	-5.4%	0.6	22.9%	12.6%	-0.9
CCn1c(-c2ccc(F)cc2)cnc1SCC(=O)N1CCc2ccccc21	-3.7%	·	7.0	·	·	·
CC(=O)c1ccc(Sc2ccccc2)c([N+](=O)[O-])c1	-2.1%	2.1%	3.6	-3.1%[15.4 µM]	-3.6%	-1.5
CC(C)CC(=O)Nc1ccc2c(c1)oc1ccccc12	1.4%	-5.0%	-15.5	-2.8%	-9.2%	-40.3*
O=c1c(-c2ccc(O)cc2)coc2cc(OC3OC(CO)C(O)C(O)C3O)cc(O)c12 (centres undefined)	1.2%	2.0%	12.0	-12.3%	4.47µM*	1.5
Cc1ccc2c(C)c(C(=O)NCCN3CCCC(O)C3)oc2c1C (centres undefined)	0.7%	5.4%	4.6	-11.4%	2.4%	-37.9*
CC(NC(=O)CCl)c1ccc(Cl)c(Cl)c1 (centres undefined)	1.3%	6.6%	6.0	-2.1%	-10.2%	-2.6
COc1ccc(CCNC(=O)C(C)OC(=O)c2cccs2)cc1OC (centres undefined)	-0.3%	9.5%	32.2	?	4.4%	1.8
Cc1cccc(C)c1NS(=O)(=O)c1ccc(NC(=O)c2ccc(Cl)c([N+](=O)[O-])c2)cc1	-1.1%	25.1µM*	-28.5	?	?	2.4
COc1ccccc1-c1cc(-c2ccc(O)cc2)nc(N)c1C#N	-4.0%	4.7%	19.3	?	?	-5.5
Cc1ccc(-c2nc(SCC(=O)NCC3CCCO3)c(-c3ccc(C)cc3)[nH]2)cc1 (centres undefined)	-0.3%	-2.7%	20.3	-32.9%	3.0%	-4.1
CC(/C=N/NC(=O)Cc1cccn1C)=C\c1ccco1	1.7%	4.7%	-1.3	?	4.3%	-0.5

Assay outcomes deposited in PubChem BioAssay by National Center for Advancing Translational Sciences (NCATS).
